According to ChEMBL document CHEMBL3988442, “University of Dundee, Small-Polar-MMV Screening Library” (2021):
About 13,000 (27%) of roughly 48,000 compounds showed an effect of 50% or more. Some of the results follow.

The compounds below were run on Wolbachia pipientis (assay: Anti-Wolbachia Cell-Based Screen). Settings: 5 µM.
Type: functional
Parameters: scale not given: in the data most compounds retested in dose-response had high values
With `Cc1cc(C)nc(CN2CCOC(c3ccc(Cl)cc3)C2)n1` (stereo not drawn) the “Percent Effect” value was -0.4936%. With `Cc1csc(CNC(=O)NC2CCCN(S(C)(=O)=O)C2)n1` (stereo not drawn) the “Percent Effect” value was -1.577%. In the case of `CC(C)Cc1ncc2c(n1)CN(c1cc(N3CCCC3)nc(N)n1)C2`, the “Percent Effect” value was -10.3%. In the case of `CCNc1ncc(C(=O)NCCCc2ccncc2)cn1`, the “Percent Effect” value was -5.909%. `CCCc1noc(CNC2CCCN(Cc3noc(C4CC4)n3)C2)n1` (stereo not drawn) was tested, and the “Percent Effect” value was 116.1%. In the case of `O=C(O)C(F)(F)F.O=C(c1ccsc1)N1CCO[C@@H]2CN(Cc3cccs3)C[C@@H]2C1`, the “Percent Effect” value was 14.76%. `Cc1ccc(NC2CCN(C(=O)CCc3c(C)noc3C)CC2)nn1` was tested, and the “Percent Effect” value was 116%. With `C[S+]([O-])CCNC(=O)Nc1cc(F)ccc1-n1cccn1` (stereo not drawn) the “Percent Effect” value was -7.044%. `CN(Cc1cccnc1)C[C@H]1OC[C@@H]2CCN(C(=O)C3CC3)C[C@@H]21.O=C(O)C(F)(F)F.O=C(O)C(F)(F)F` was tested, and the “Percent Effect” value was -29.83%. `COc1ccc(N(C(=O)Cc2ccc(C)nc2)C(C)C)cc1F` was tested, and the “Percent Effect” value was -2.597%. For `NC(=O)c1ccccc1Oc1cccc(C2CCCNC2)n1` (stereo not drawn), the “Percent Effect” value was 178.3%. With `CCCN(C(=O)COC)c1nc2c(s1)CCc1c-2cnn1C` the “Percent Effect” value was 1.347%. `Cc1nn(C)c(Cl)c1C1CCCN1C(=O)c1ccoc1C` (stereo not drawn) was tested, and the “Percent Effect” value was 103.1%. With `CCC1(c2ccc(NS(=O)(=O)c3ccc(Cl)s3)cc2)CCC(=O)NC1=O` (stereo not drawn) the “Percent Effect” value was 13.42%. With `CNC(=O)C1CCC2(CCN(c3nncs3)CC2)CO1.O=C(O)C(F)(F)F` (stereo not drawn) the “Percent Effect” value was 1.191%. With `CNS(=O)(=O)c1ccc(CNC(=O)NCc2cc[nH]n2)cc1` the “Percent Effect” value was -14.1%. In the case of `COc1cccc(CC2CCCN2CCCC#N)c1` (stereo not drawn), the “Percent Effect” value was 4.783%. `Cc1ccc(C(=O)N2CCN(c3ncnc4nc(N)ccc34)CC2)o1` was tested, and the “Percent Effect” value was -4.077%. For `O=C(NCC1CC2(CO1)CN(c1nncs1)C2)C1CCC1` (stereo not drawn), the “Percent Effect” value was 113.3%. For `CCC[C@@H]1CN(C(=O)c2cc(-c3cccs3)n(C)n2)C[C@H]1N(C)C`, the “Percent Effect” value was 95.7%. `COCC(C)NC(=O)c1cncc(Br)c1` (stereo not drawn) was tested, and the “Percent Effect” value was 15.5%. With `COc1cccc(CC(=O)N2CCC(Cc3nnc(SC)n3C)CC2)c1` the “Percent Effect” value was 13.49%. For `O=C(NC1CC1)C1CCN(c2nc3nc[nH]c(=O)c3s2)CC1`, the “Percent Effect” value was 99.33%. In the case of `Fc1cnc(N2CCCn3c(nnc3Cn3cccc3)C2)nc1.O=C(O)C(F)(F)F`, the “Percent Effect” value was 0.8563%. With `CCN1CCn2c(C)cnc2C12CCN(C(=O)c1cscn1)CC2.O=C(O)C(F)(F)F.O=C(O)C(F)(F)F` the “Percent Effect” value was 113.9%. In the case of `CC(c1nc(C2CC2)no1)N1CCN(Cc2ccsc2)CC1` (stereo not drawn), the “Percent Effect” value was 3.758%. In the case of `Cc1nc(-c2cccc(N3CCC(N4CCCC(C#N)C4)CC3)c2)cs1` (stereo not drawn), the “Percent Effect” value was 9.753%. For `Cc1cc(C)cc(OCCC(=O)NC2CC(=O)N(C)C2)c1` (stereo not drawn), the “Percent Effect” value was -4.77%. For `CCN(C(C)=O)C(c1cccnc1)c1cc(C)cc(C)c1` (stereo not drawn), the “Percent Effect” value was 0.6077%. `Cc1nc(C(=O)N2CCN(c3ccc(Cl)c(Cl)c3)CC2)cs1` was tested, and the “Percent Effect” value was 99.9%. `COCCNC(=O)C(C)n1cc(Br)cn1` (stereo not drawn) was tested, and the “Percent Effect” value was 8.857%. `Cc1cnn(CC2CCCN2Cc2cc(=O)n3ccccc3n2)c1` (stereo not drawn) was tested, and the “Percent Effect” value was 2.976%. `CN(C)CCOCc1cncc2c1CCN(Cc1ccccn1)C2.O=C(O)C(F)(F)F.O=C(O)C(F)(F)F.O=C(O)C(F)(F)F` was tested, and the “Percent Effect” value was 94.64%. In the case of `CN(C)C(=O)c1ccc2c(c1)N(C)C(CC(=O)NCCC(C)(C)C)CO2` (stereo not drawn), the “Percent Effect” value was 1.305%. `CC(=O)NCC1CCN(C(=O)NCCc2ccc3c(c2)OCO3)CC1` was tested, and the “Percent Effect” value was -2.588%. For `CCC(C)NC(=O)c1cncc(Br)c1` (stereo not drawn), the “Percent Effect” value was 12.99%. `Cc1cccc(CN2C[C@@H]3CN(C(=O)c4ccco4)C[C@@H]3C2=O)c1` was tested, and the “Percent Effect” value was -8.497%. With `CC(=O)N1CCN(C(=O)C(C)n2cncn2)CC1` (stereo not drawn) the “Percent Effect” value was 5.614%. `O=C(O)c1cccnc1CN1CCCCC1CCc1cccc(O)c1` (stereo not drawn) was tested, and the “Percent Effect” value was 117.3%. `CNC1CCN(C2CCN(c3ccc(-c4ccco4)cc3)CC2)CC1` was tested, and the “Percent Effect” value was -8.193%. In the case of `Nc1nc2c(c(N3CCOCC3)n1)CCN(C(=O)c1ccc[nH]1)CC2`, the “Percent Effect” value was 39.51%. For `O=C(CC1COCCN1)NCCc1nc(-c2ccccn2)no1` (stereo not drawn), the “Percent Effect” value was -14.35%. With `CSc1ncc(CNC(C)c2cnn(-c3ccc(F)cc3F)c2C)cn1` (stereo not drawn) the “Percent Effect” value was -22.9%. `CC(=O)NCCOc1c(C)cccc1C` was tested, and the “Percent Effect” value was -5.514%. With `CC(C)C(CCO)NC(=O)Nc1cc(F)ccc1-n1cccn1` (stereo not drawn) the “Percent Effect” value was 1.933%. `CO[C@@H]1CCN(c2nnc(C)s2)C[C@@H]1Cc1ccccc1.O=C(O)C(F)(F)F` was tested, and the “Percent Effect” value was 97%. In the case of `Cc1cccnc1C(Cc1ccsc1)NC(=O)Cn1cccnc1=O` (stereo not drawn), the “Percent Effect” value was 151.6%. For `O=C(O)C(F)(F)F.O=C(O)C(F)(F)F.c1cncc(N2CCCC3(CCN(CCN4CCCC4)CC3)C2)c1`, the “Percent Effect” value was 112%. In the case of `NC(=O)CN1CC2(CCC1=O)CCN(Cc1cc(F)ccc1Cl)CC2`, the “Percent Effect” value was 6.267%. In the case of `Cc1cc2[nH]c(=O)c(=O)[nH]c2cc1S(=O)(=O)NC1CCC(C)CC1` (stereo not drawn), the “Percent Effect” value was 107.5%. In the case of `O=C(CCCNC(=O)NCC1CCCO1)Nc1ccc(Cl)cc1` (stereo not drawn), the “Percent Effect” value was 100.3%. `CCOc1ccc(C(=O)N2CCCC2c2c(C)nn(C)c2OC)cn1` (stereo not drawn) was tested, and the “Percent Effect” value was 122.4%. With `CC(C)CN1CCCC12CCN(c1nncs1)C2.O=C(O)C(F)(F)F` (stereo not drawn) the “Percent Effect” value was 16.12%. With `O=C(CO)N1CCC(CCc2ccnc(Nc3cnccn3)c2)CC1` the “Percent Effect” value was 125.8%. For `COC(C)C(=O)NS(=O)(=O)c1cccc2cc(C)cnc12` (stereo not drawn), the “Percent Effect” value was -12.97%. For `NC(=O)CCSCc1cc(Br)cc2cccnc12`, the “Percent Effect” value was -18.43%. In the case of `CC(=O)N(C)C1CCCc2nc(C)sc21` (stereo not drawn), the “Percent Effect” value was -2.267%. For `CN(C)CC1(O)CCN(C(=O)Cc2ccc3ccccc3c2)C1` (stereo not drawn), the “Percent Effect” value was 131.3%. `Cc1nn(C)c(C)c1C1CCCN1C(=O)c1nccnc1N` (stereo not drawn) was tested, and the “Percent Effect” value was 101%. In the case of `Cc1ccccc1SC1CCN(C(=O)C2CNCC(=O)N2)CC1` (stereo not drawn), the “Percent Effect” value was -16.36%. For `Cc1noc(C)c1-c1cc(CCC2CN(C(=O)C(C)C)CCO2)ncn1` (stereo not drawn), the “Percent Effect” value was 137.5%. For `CN1CC(c2ccccc2)CC2(CCN(CC(=O)N(C)C)CC2)C1` (stereo not drawn), the “Percent Effect” value was -1.357%. `COCCN(c1ccncc1)S(=O)(=O)c1cc(C)cc(F)c1` was tested, and the “Percent Effect” value was -2.462%. With `COc1ccc2c(c1)CC(NCc1cccc(NC(C)=O)c1)CC2` (stereo not drawn) the “Percent Effect” value was 5.004%. With `COc1cc(C(C)=O)ccc1SCC(=O)Nc1cccc(C)n1` the “Percent Effect” value was 6.413%. In the case of `CC(C)CCNC(=O)c1ccc(Cl)c(NS(C)(=O)=O)c1`, the “Percent Effect” value was 2.284%. With `CC(CCc1cccc(F)c1)NC(=O)NCc1ncnn1C` (stereo not drawn) the “Percent Effect” value was -8.39%. For `Cc1cccc(C)c1CCNC(=O)N1CCCC2(C1)OCCO2`, the “Percent Effect” value was -0.05309%. With `Cc1cc(Cl)ccc1-n1ncc(C(=O)N(C)CCc2ccccn2)c1N` the “Percent Effect” value was 185.4%. `Cl.Cn1cc(CNC2CCC(O)CC2)c(-c2cc3ccccc3o2)n1` (stereo not drawn) was tested, and the “Percent Effect” value was 4.474%. For `COCCN1CCCC2(CCN(c3ncnc(C)c3C)C2)C1=O` (stereo not drawn), the “Percent Effect” value was -47.68%. For `COc1cccc(S(=O)(=O)Cc2cc(C)on2)c1`, the “Percent Effect” value was -2.252%. In the case of `CC(C)Cc1ncc2c(n1)CN(c1nc(N(C)C)nc3c1CCCC3)C2`, the “Percent Effect” value was 27.68%. In the case of `N#CC1(NC(=O)COc2cc(Cl)cc(Cl)c2)CCOCC1`, the “Percent Effect” value was -7.839%. `CC(C)CS(=O)(=O)CCNc1ncccn1` was tested, and the “Percent Effect” value was -11.8%. `O=C(c1cnn(-c2ccccc2F)c1)N1CCN(CCO)CC1` was tested, and the “Percent Effect” value was -7.046%. With `COc1cc(N2CCC3(CC2)CC(N2CCOCC2)CO3)ncn1` (stereo not drawn) the “Percent Effect” value was -10.74%. In the case of `COCCN1C[C@@H]2CN(Cc3ccsc3)CCC[C@]2(C(=O)O)C1.O=C(O)C(F)(F)F.O=C(O)C(F)(F)F`, the “Percent Effect” value was 4.755%. With `COc1ccc(OCCCN2CCOC(Cn3cccn3)C2)cc1` (stereo not drawn) the “Percent Effect” value was 1.876%. For `CN(Cc1nnc2n1CCC2)C(=O)NCCc1ccc2c(c1)OCO2`, the “Percent Effect” value was 2.683%. `Cc1cc(CNC2CCc3nc(C(C)C)nn3C2)on1` (stereo not drawn) was tested, and the “Percent Effect” value was 128.3%. `O=S(=O)(NCCn1cc(C2CCCNC2)nn1)c1ccc(Cl)cc1` (stereo not drawn) was tested, and the “Percent Effect” value was 7.811%. In the case of `Cc1ccc(Sc2ccc(N3CCCC(C(=O)O)C3)nn2)cc1` (stereo not drawn), the “Percent Effect” value was -25.21%. For `CCCS(=O)(=O)N1CCn2cc(CNc3ccccn3)nc2C1.O=C(O)C(F)(F)F`, the “Percent Effect” value was -1.498%. `Cn1ccc(C(=O)N2CCN(CCc3ccccc3)CC2)cc1=O` was tested, and the “Percent Effect” value was -2.355%. With `CC(C)(C)OC(=O)NC(C)(C)c1noc(CSc2nncs2)n1` the “Percent Effect” value was 7.03%. `COc1ccccc1CCNC(=O)CNC1CCc2nc(C)nn2C1` (stereo not drawn) was tested, and the “Percent Effect” value was -4.852%. `Cc1occc1C(=O)N1C[C@@H](C(=O)NCc2ccco2)C[C@H]2OCC[C@H]21` was tested, and the “Percent Effect” value was 100.5%. In the case of `CNc1cc(C)nc(N2Cc3cnn(Cc4ccc(F)cc4)c3C2)n1`, the “Percent Effect” value was 67.48%. `COCCC1(CO)CCCN(Cc2ccc(C#N)cc2)C1` (stereo not drawn) was tested, and the “Percent Effect” value was 0.3825%. With `CC1CCCN(C(=O)c2nnn(-c3ccc(C(F)(F)F)cc3)n2)C1` (stereo not drawn) the “Percent Effect” value was -23.6%. With `CCc1nnc2n1CCN(C(=O)c1cc3c(F)cccc3[nH]1)C2` the “Percent Effect” value was 92%. For `Cc1cnn(CC2CCCCN2CC(=O)N(C)Cc2ccc(C)o2)c1` (stereo not drawn), the “Percent Effect” value was -2.749%. In the case of `COCC(=O)N1CCC2(COCc3cnc(-c4ccccc4)nc32)C1` (stereo not drawn), the “Percent Effect” value was -5.335%. With `CN(CCSc1ccccc1)C(=O)C(c1cccnc1)N1CCOCC1` (stereo not drawn) the “Percent Effect” value was 0.338%. `Cc1occc1C(=O)N1CCO[C@H]2[C@H](Oc3cccnc3)CC[C@@H]21.O=C(O)C(F)(F)F` was tested, and the “Percent Effect” value was -18.12%. For `CC(C)C(Sc1nnnn1-c1ccccc1)C(=O)NCc1cccnc1` (stereo not drawn), the “Percent Effect” value was -6.711%. For `Cc1nc(C2CCCN2C(=O)CN(C)Cc2ccccc2)no1` (stereo not drawn), the “Percent Effect” value was 10.99%.
